High-throughput results as filed in PubChem.
MITF primary – blocks human microphthalmia-associated transcription factor; O75030; AlphaScreen MITF homodimerization, bead proximity signal; inhibition, % at 2.6 µM; 650,000 compounds, 0.91% hits; AID 1259374; in the data active = inhibition above about 50%;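 also: 0% = vehicle wells with protein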
Target sequence (O75030 whole entry, looked up): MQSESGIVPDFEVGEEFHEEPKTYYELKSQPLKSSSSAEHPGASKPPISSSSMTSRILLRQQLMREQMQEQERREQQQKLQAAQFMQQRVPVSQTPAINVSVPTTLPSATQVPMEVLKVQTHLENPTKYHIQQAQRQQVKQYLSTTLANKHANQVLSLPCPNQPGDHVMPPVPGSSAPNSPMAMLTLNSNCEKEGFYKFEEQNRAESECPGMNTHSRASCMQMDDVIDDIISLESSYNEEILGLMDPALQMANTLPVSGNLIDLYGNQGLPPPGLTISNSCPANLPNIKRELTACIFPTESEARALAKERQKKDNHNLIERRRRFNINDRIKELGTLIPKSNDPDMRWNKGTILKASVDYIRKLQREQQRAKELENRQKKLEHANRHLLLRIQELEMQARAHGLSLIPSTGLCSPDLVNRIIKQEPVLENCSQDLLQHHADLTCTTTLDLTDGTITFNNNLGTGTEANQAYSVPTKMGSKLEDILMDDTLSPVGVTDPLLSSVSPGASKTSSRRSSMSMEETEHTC
FBW7 activator – activators of human E3 ligase FBW7. Q969H0. AlphaScreen FBW7–phospho-cyclin E peptide binding, activator screen. normalized activity (activation), % at 26.1 µM. 650,000 compounds, 0.13% hits. AID 1259310; in the data active = normalized activity above about 1.9%;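 also: purified mutant Fbw7 with reduced substrate affinity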
TEAD-YAP block – TEAD-YAP interaction inhibition | HEK-TIYL cells, TEAD-Gal4/YAP UAS-luciferase luminescence | inhibition, % at 9.12 µM | 640,000 compounds, 1.4% hits | AID 1259422; in the data active = inhibition above about 32%;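 also: 0% = median of test compound wells and 100% = reference inhibitor wells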
GPR151 ag – activators of human GPR151 | Q8TDV0 | PathHunter beta-arrestin GPR151 cells, luminescence | activation, % at 11.2 µM | 650,000 compounds, 1% hits | AID 1508602; in the data active = activation above about 4.9%;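 also: 0% = median of compound wells and 100% = cells with positive control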
GPR151 conf act – confirmation of human GPR151 activators; shares compounds with GPR151 ag; GPR151 PathHunter beta-arrestin cells, luminescence, 90 min; % of EA-reagent control over plate median; activation, % at 11.2 µM; 6,700 tested, under 10 active; AID 1508609;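 active = mean percent activation across replicates above the confirmation screen cutoff of 4.91%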
GPR119 counter – activates human GPR119 in a GPR151 counter-screen; shares compounds with GPR151 ag; 6,700 compounds, 0.3% hits; AID 1508611; GPR119 PathHunter beta-arrestin cells, luminescence, 90 min; 0 = compound-well median, 100 = enzyme-acceptor control; activation, % at 11.2 µM;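 active = mean percent activation in the counterscreen above 29.09%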;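 also: counterscreen on off-target GPR119 to flag nonselective hits from the GPR151 activator screen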
Numbers without * were called inactive. This is a sample that favours compounds with a hit; in the whole collection about 3.5% have one here.

`CN1C(=O)c2ccc(S(=O)(=O)c3ccc(C(=O)O)cc3)cc2C1=O` gave MITF primary -16.7, FBW7 activator 0.1, TEAD-YAP block 6.4, GPR151 ag 5.5*, GPR151 conf act -0.7 and GPR119 counter 7.8.
Screening Cc1ccc(-n2c3c(cc(C(=O)Nc4ccc5c(c4)OCCO5)c2=O)C(=O)CCC3)cc1 returned MITF primary 9.6, FBW7 activator 0.5, TEAD-YAP block 15.8, GPR151 ag 5.0*, GPR151 conf act 0.1 and GPR119 counter 0.8.
`CC(=O)NC(=S)NNC(=O)c1ccc(-c2ccccc2)cc1` gave MITF primary 6.6, FBW7 activator -0.2, TEAD-YAP block -20.8 and GPR151 ag -2.0.
Screening O=C(COc1ccccc1)NCC(=O)N/N=C/c1ccco1 returned MITF primary -3.0, FBW7 activator -0.1, TEAD-YAP block 0.9 and GPR151 ag -0.2.
Screening COC(=O)C(CCSC)NC(=O)c1ccc(Cl)cc1Cl (stereo not drawn) returned MITF primary 8.0, FBW7 activator -0.1, TEAD-YAP block -3.9, GPR151 ag 9.7*, GPR151 conf act 0.6 and GPR119 counter 9.8.
Screening COc1ccc(CCNC(=O)/C=C\C(=O)O)cc1OC returned MITF primary 4.1, FBW7 activator -0.2, TEAD-YAP block -5.0, GPR151 ag 5.0*, GPR151 conf act 1.8 and GPR119 counter 1.0.
CCN1CCCC1CNC(=O)c1c(O)c2c([nH]c1=O)CCCC2 (stereo not drawn) was read as MITF primary 6.0, FBW7 activator 0.1, TEAD-YAP block 4.7, GPR151 ag 6.8*, GPR151 conf act 0.0 and GPR119 counter 1.8.
`CC(=O)C1=C(C)NC(SCC=C(C)C)=C(C#N)C1C1C=CC(Cl)C=C1` (stereo not drawn) gave MITF primary -6.8, FBW7 activator 0.2, TEAD-YAP block -2.8, GPR151 ag 5.4*, GPR151 conf act 1.1 and GPR119 counter -13.3.
Screening Cc1ccc(-c2nc3ccccc3s2)cc1NC(=O)c1cccc(I)c1 returned MITF primary 7.8, FBW7 activator -0.1, TEAD-YAP block 2.2 and GPR151 ag 1.4.
For COc1ccc(/C=C/C(=O)Nc2nc3c(s2)C(=O)CC(C)(C)C3)cc1 the results were MITF primary 5.6, FBW7 activator 0.0, TEAD-YAP block -0.1, GPR151 ag 5.4*, GPR151 conf act 0.1 and GPR119 counter 1.3.
Screening C[C@@H](O)C(=O)N1CCCN(S(=O)(=O)c2cccc3cnccc23)CC1 returned MITF primary 7.8, FBW7 activator -0.1, TEAD-YAP block -5.1 and GPR151 ag -0.6.
CCOc1ccc(NC(=O)Nc2nnc(CSCc3ccccc3)s2)cc1 was read as MITF primary 4.9, FBW7 activator 0.1, TEAD-YAP block 11.6, GPR151 ag 7.0*, GPR151 conf act 0.7 and GPR119 counter 12.4.
Screening O=C(O)CCc1ccc(-c2cnn3c(NCc4ccccn4)ccnc23)cc1 returned MITF primary 24.2, FBW7 activator -0.9, TEAD-YAP block 13.9 and GPR151 ag -1.2.
`Cc1ccc(NC(=O)C2CCN(S(C)(=O)=O)CC2)cc1` gave MITF primary 5.3, FBW7 activator 0.1, TEAD-YAP block 11.7, GPR151 ag 10.0*, GPR151 conf act 0.0 and GPR119 counter -1.1.
For C=CCn1c(NC(=O)C2CCCCC2)nc2ccccc21 the results were MITF primary -10.4, FBW7 activator 0.2, TEAD-YAP block 11.8 and GPR151 ag -0.2.
For CCCCCCSc1nc2sc3c(c2c(=O)n1-c1ccc(OC)cc1)CC(C)(C)OC3 the results were MITF primary -5.6, FBW7 activator -0.1, TEAD-YAP block 3.0, GPR151 ag 9.7*, GPR151 conf act 1.4 and GPR119 counter 16.0.
For O=[N+]([O-])c1cccc(NN=C2CCCC2)c1 the results were MITF primary 17.9, FBW7 activator 0.7, TEAD-YAP block 5.3 and GPR151 ag -0.5.
Cc1ccc(CN2CCC(C3(C)NC(=O)N(CCN4CCOCC4)C3=O)CC2)s1 (stereo not drawn) was read as MITF primary -6.5, FBW7 activator 0.0, TEAD-YAP block 9.2 and GPR151 ag 1.9.
O=C(NCCc1ccccc1)c1ccc(OC2CCN(C(=O)C3CC3)CC2)cc1 was read as MITF primary -7.3, FBW7 activator -0.1, TEAD-YAP block -10.5 and GPR151 ag 0.3.
`O=C(N/N=C/c1cc(Cl)ccc1O)c1ccco1` gave MITF primary -52.4, FBW7 activator 0.0, TEAD-YAP block -48.5 and GPR151 ag 0.1.
N#Cc1ccc(N2CCc3ccccc3C2)c([N+](=O)[O-])c1 was read as MITF primary 1.1, FBW7 activator -0.3, TEAD-YAP block -5.1 and GPR151 ag -0.1.
For CCOC(=O)/C(C(N)=O)=C(\OC)C(=O)CC(=O)c1ccc(C)cc1 the results were MITF primary 5.2, FBW7 activator 0.1, TEAD-YAP block 5.6, GPR151 ag 5.5*, GPR151 conf act 1.2 and GPR119 counter 7.1.
CC1(C)C=C(c2ccc(O)cc2)CC(C)(C)N1 was read as MITF primary 9.2, FBW7 activator -0.1, TEAD-YAP block 3.5, GPR151 ag 5.6*, GPR151 conf act -0.5 and GPR119 counter -1.7.
Screening CC(C)(C)c1ccc(C(=O)Nc2ccc(S(=O)(=O)Nc3nccs3)cc2)cc1 returned MITF primary -4.7, FBW7 activator -0.1, TEAD-YAP block -5.9 and GPR151 ag 0.7.
For Cc1ccc(C2=CC(c3cccc(Cl)c3)n3nnnc3N2)cc1C (stereo not drawn) the results were MITF primary 0.1, FBW7 activator -0.1, TEAD-YAP block 11.2 and GPR151 ag -0.2.
`COCCNC(=O)c1sc2ncnc(N3CCc4ccccc4C3)c2c1C` gave MITF primary 0.3, FBW7 activator -0.2, TEAD-YAP block -2.7, GPR151 ag 5.3*, GPR151 conf act -0.6 and GPR119 counter -0.1.
For O=S(=O)(NCc1ccncc1)c1ccc(I)cc1 the results were MITF primary -7.0, FBW7 activator 0.1, TEAD-YAP block 39.8*, GPR151 ag 9.7*, GPR151 conf act 0.9 and GPR119 counter 10.9.
Screening COc1ccc(-c2cc(NCCc3ccc(O)cc3)nc(N)n2)cc1 returned MITF primary 6.9, FBW7 activator 0.2, TEAD-YAP block -44.2 and GPR151 ag -0.8.
Screening O=c1oc2ccc(Br)cc2cc1-c1ccc([N+](=O)[O-])cc1[N+](=O)[O-] returned MITF primary 7.2, FBW7 activator -0.2, TEAD-YAP block 17.4 and GPR151 ag 0.7.
For CN(C)c1ccc(/C=N/NC(=O)Cc2n[nH]c(=O)[nH]c2=O)cc1 the results were MITF primary 14.8, FBW7 activator 0.1, TEAD-YAP block 5.9 and GPR151 ag -1.5.
